The results in this text go back to PubChem BioAssay (NCI).

About 83,000 compounds went through this panel and 20% of them were active in at least one assay; those are over-represented in the sample as a whole.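 Results are percent growth after 48 hours of single-concentration exposure. 100 means growth as in untreated cells, lower positive values show inhibition; negative values down to -100 show cell death.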 Active and inactive are the calls of the source.

The assay relates to LOX IMVI melanoma. Briefly: NCI-60 one-dose screen, 48 h (100 = growth as untreated, 0 = no growth, -100 = all killed). The settings on record: 10 µM. The method, then: Growth inhibition of the LOX IMVI human tumor cell line is measured as a screen for anti-cancer activity. Cells are grown in 96 well plates and exposed to the test compound for 48 hours. Compounds are tested at a single concentration, which is 10^-5 M for most compounds. The reported endpoint is percent growth (GI% or GIPRCNT), where numbers from 0 - 100% represent growth inhibition, and numbers from -100% - 0 represent cell death. For example, a value of 40 represents 60% growth inhibition. A value of 0 means no net growth occurred over the course of the experiment. A value of -40 indicates 40% of cells at the beginning of the experiment died by the end of the experiment. A value of -100 means all cells are dead at the end of the experiment.
NCI-60 Human Tumor Cell Lines Screen was performed using the standard one-dose NCI protocol, which is described in more detail at https://dtp.cancer.gov/discovery_development/nci-60/default.htm.
Compounds with GIPRCNT values below 10 were considered active. Activity score was based on GIPRCNT using the following formula: […]
Score is 0 for GIPRCNT values of 100 or above, 50 for GIPRCNT values of 0, and 100 for GIPRCNT values of -100.
As for `COc1cc(-c2nc3ccccc3o2)cc(CN2CCCCC2)c1O`, the growth is -18.6% (active). The figure for `O=C(CN(C1CCCCC1)C1CCCCC1)Nc1ccc(S(=O)(=O)c2ccc(NC(=O)CN(C3CCCCC3)C3CCCCC3)cc2)cc1` is -81% (active). As for `CC(C)Cc1ccc([C@H](C)C(=O)O)cc1`, the figure is 101% (inactive); as for `COC(=O)CC[C@@H](C)[C@H]1CC[C@H]2[C@@H]3CC[C@@H]4C[C@H](O)CC[C@]4(C)[C@H]3C[C@H](O)[C@]12C`, 93.6% (inactive). As for `CCCc1cn(CC(=O)Nc2nc3ccccc3s2)nn1`, the figure is 96.6% (inactive). Regarding `Oc1cccc(-c2nc3sccn3c2-c2ccncn2)c1`, the growth was 36.2% (inactive).

As to `Cc1ccc(NCCN(C)CC(C)O)c2c(=O)c3ccccc3sc12` (stereo not given), the growth was 12.6% (inactive). As for `CC(C)(C)c1nn(-c2ccccc2)c2c1CC1(CN2Cc2ccc(Cl)cc2)C(=O)c2ccccc2C1=O`, the figure is 81.8% (inactive).

On to `COc1ccc(N=Nc2cc(OC)c(OC)c(OC)c2)cc1`, for which the growth is 79% (inactive). Turning to `O=C(O)c1ccc(-n2cc(CNc3ccc(Cl)cc3)c(-c3ccccc3)n2)cc1`, the growth is 74.3% (inactive). As for `CCCCCCCCCCCC[n+]1c(C)cc(N)c2ccccc21`, the figure is -74.4% (active).

In the case of `CCCCCOC(=O)Nc1nc(=O)n(C2O[C@H](C)[C@@H](O)[C@H]2O)cc1F` (stereo not given in full), the growth was 100% (inactive).

For the compound `COc1ccc(-c2cc(-c3cc(OC)ccc3OC)nc(N)c2C#N)cc1`, the growth is 58.6% (inactive).

For the compound `COc1ccc(NC(=O)C2CC3C=CC2C3)c([N+](=O)[O-])c1` (stereo not given), the growth was 95.3% (inactive). As for `COc1cc2c(Nc3ccc(S(N)(=O)=O)cc3)ncnc2c(OC)c1OC`, the figure is 99.9% (inactive); as for `CCOS(=O)(=O)c1c(C(C)C)cc(C(C)C)cc1C(C)C`, 101% (inactive); as for `Cc1noc(C)c1CSc1ccccc1C(=O)N1CCN(c2cccc(C(F)(F)F)c2)CC1`, 74.9% (inactive). For `O=C(N/N=C/c1ccc([N+](=O)[O-])cc1)c1ccccc1Nc1cccc(C(F)(F)F)c1`, the growth is 98.1% (inactive). The figure for `Cc1ccc(NCCN(C)CC(C)O)c2c(=O)c3ccc(Cl)cc3sc12` (stereo not given) is -82.9% (active).

As for `O=C(CCn1cnc2c(cc(-c3ccccc3)n2-c2ccccc2)c1=O)Nc1ccc(F)cc1`, the growth was 79.4% (inactive). With `CCOC(=O)C1C(C(=O)OCC)C2C(=O)C3C(C(=O)OCC)C(C(=O)OCC)C3C(=O)C12` (stereo not given), the growth was 96.6% (inactive).

Turning to `Cc1ccc(/C=C2/C(=O)N(C)c3ccc(S(=O)(=O)Nc4ccc(C(C)(C)C)cc4)cc32)s1`, the growth was 58.1% (inactive).

For the compound `CO[C@H]1CC(O[C@@H]2/C(C)=C/C[C@@H]3C[C@@H](C[C@]4(C=C[C@H](C)[C@@H](C5CCCCC5)O4)O3)OC(=O)[C@@H]3C=C(C)[C@@H](O)[C@H]4OC/C(=C\C=C\[C@@H]2C)[C@]43O)O[C@@H](C)C1O[C@H]1C[C@H](OC)[C@@H](O)[C@H](C)O1` (stereo not given in full), the growth is -97.3% (active). In the case of `O=C(NCCNC(=O)c1ccc(F)cc1)Nc1ccc(-n2cc(-c3ccncc3)c(-c3ccc(Cl)c(O)c3)n2)cc1`, the growth is -3.97% (active).

Turning to `CCCCC/C=C/C/C=C/CCCCCCCC1=NC(C)(C)CN1C(C)C`, the growth was 12.9% (inactive).

Turning to `CCOC(=O)C1=CSC2=NC3=C(CCC/C3=C\c3ccc(Cl)cc3)C(c3ccc(Cl)cc3)N12` (stereo not given), the growth is 74.9% (inactive). As for `CCN(CC)CCNc1ccc(C)c2sc3cc(Cl)ccc3c(=O)c12`, the figure is -84.5% (active); as for `COc1cc2cc(Oc3ccc(NC(=O)c4ccc(Cl)c(C(F)(F)F)c4)cc3)c(C)nc2cc1OC`, 33% (inactive).

Turning to `Nc1cc(-c2ccncc2)c[nH]c1=O`, the growth is 91.7% (inactive).

As for `COc1cc(-c2nn(-c3cccc(NC(=O)NCCNC(=O)c4cccc(C(F)(F)F)c4)c3)cc2-c2ccncc2)ccc1Cl`, the growth was 31.7% (inactive).

`COc1cc(CNC(=O)C2CSC3(C)c4ccccc4C(=O)N23)cc(OC)c1OC` (stereo not given): the growth was 105% (inactive). The figure for `CSc1nc(S(C)(=O)=O)nc2[nH]c(=O)[nH]c12` is 108% (inactive); for `COc1cc(N)c2ncccc2c1SC` it is 93.1% (inactive); for `Cc1ccc(C(=O)C2C(=O)C3CCC2C3)cc1` (stereo not given) it is 95.4% (inactive). The figure for `Clc1ccc2c(c1)C(N1CCNCC1)=Nc1ccccc1O2` is 39% (inactive); for `COc1cc(-c2nn(-c3cccc(NC(=O)CCNc4ccc(N5CCOCC5)cc4)c3)cc2-c2ccncc2)ccc1Cl` it is 6.71% (active); for `O=c1oc2c(cc1-c1ccc(F)cc1)C(O)Oc1ccccc1-2` (stereo not given) it is 77.8% (inactive). The figure for `Cc1ccc(NC(=O)N2CCCCC2)cc1[N+](=O)[O-]` is 97% (inactive); for `O=C(CNc1nnc(-c2cccnc2SCc2ccccc2)s1)Nc1nc(Cl)cc(Cl)n1` it is 105% (inactive); for `CCn1c(SC/C(=N/O)c2ccccc2)nnc1-c1ccccc1` it is 104% (inactive).
